Compounds with a hit are over-represented: about 1.4% of the library has one in this group of screens.
GC-A act: GC-A (human) enzyme activation | P16066 | HEK293 GC-A cells, cGMP TR-FRET, EC30 ANP; 0% at EC30 ANP, 100% saturating ANP | activation, % at 10 µM | hit rate 0.14% among 370,000 | AID 1671463; in the data active means activation above about 40%
GC-B act: GC-B (human) receptor activation; activation, % at 10 µM; hit rate 0.11% among 370,000; AID 1920062; HEK293-GC-B cells, CNP EC30, cGMP TR-FRET; 0% at EC30 CNP, 100% saturating CNP;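 active means activation at 10 µM reaching about 35% in either raw or pattern-adjusted values, limit read from the data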
Target sequence (P20594 whole entry, looked up): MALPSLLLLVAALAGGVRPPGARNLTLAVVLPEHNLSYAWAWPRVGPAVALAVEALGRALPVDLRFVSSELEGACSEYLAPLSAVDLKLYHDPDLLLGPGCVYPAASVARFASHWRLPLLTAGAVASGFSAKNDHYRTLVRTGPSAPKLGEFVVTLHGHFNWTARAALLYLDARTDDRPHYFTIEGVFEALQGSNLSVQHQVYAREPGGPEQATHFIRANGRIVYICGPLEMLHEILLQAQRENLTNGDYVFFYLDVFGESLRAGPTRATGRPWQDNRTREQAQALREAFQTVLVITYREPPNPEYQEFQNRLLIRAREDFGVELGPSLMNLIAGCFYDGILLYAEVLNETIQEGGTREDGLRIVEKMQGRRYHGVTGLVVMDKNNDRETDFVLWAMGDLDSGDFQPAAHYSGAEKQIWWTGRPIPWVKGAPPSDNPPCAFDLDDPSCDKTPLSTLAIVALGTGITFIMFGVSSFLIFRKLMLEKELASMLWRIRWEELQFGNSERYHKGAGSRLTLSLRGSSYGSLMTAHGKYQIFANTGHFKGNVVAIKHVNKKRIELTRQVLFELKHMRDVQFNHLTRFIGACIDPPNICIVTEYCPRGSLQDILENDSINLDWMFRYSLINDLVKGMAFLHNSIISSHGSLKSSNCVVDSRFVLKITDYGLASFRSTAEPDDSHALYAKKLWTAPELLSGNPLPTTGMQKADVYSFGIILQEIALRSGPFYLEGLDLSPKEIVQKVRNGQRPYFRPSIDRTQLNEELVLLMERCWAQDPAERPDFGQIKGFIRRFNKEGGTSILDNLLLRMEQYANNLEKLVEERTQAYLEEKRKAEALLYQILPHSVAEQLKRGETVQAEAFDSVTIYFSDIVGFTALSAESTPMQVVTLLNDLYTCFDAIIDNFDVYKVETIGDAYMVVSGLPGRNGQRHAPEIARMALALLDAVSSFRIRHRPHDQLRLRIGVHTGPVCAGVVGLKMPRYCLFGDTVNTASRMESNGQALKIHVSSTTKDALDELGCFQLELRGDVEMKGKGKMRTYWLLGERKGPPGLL
A3A deaminase: inhibitors of human APOBEC3A DNA deaminase | P31941 | recombinant A3A, FAM/TAMRA ssDNA deamination fluorescence | inhibition, % at 20 µM | hit rate 0.41% among 330,000 | AID 493011;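 active means at least 40% inhibition at 20 µM here, with at most 30% in a related deaminase screen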;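 further: plate controls were A3A with DMSO for no effect and wells lacking A3A enzyme for full effect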
APOBEC3G inh: blocks human APOBEC3G single-stranded DNA deamination. Q9HC16. recombinant A3G, ssDNA deamination FAM/TAMRA fluorescence. inhibition, % at 20 µM. hit rate 0.28% among 330,000. AID 493012;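 active means inhibition of at least 40% at 20 µM, with no more than 30% in the related APOBEC3A deaminase screen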;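 further: plate controls were DMSO wells with A3G for no effect and wells lacking A3G enzyme for full effect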
FAS-TE inh: blocks the thioesterase domain of human fatty acid synthase; recombinant FAS-TE, OMFH fluorogenic substrate, fluorescence endpoint; inhibition, % at 15 µM; hit rate 0.67% among 360,000; AID 602261;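 active means compounds whose normalised, plate-corrected inhibition of enzyme fluorescence in the single-dose primary screen is 50% or more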;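 further: 0% = DMSO with enzyme and 100% = substrate without enzyme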
FAS-TE inh conf: confirmation of human fatty acid synthase thioesterase inhibitors | shares compounds with FAS-TE inh | recombinant FAS-TE, OMFH fluorogenic substrate, fluorescence | inhibition, % at 15 µM | hit rate 45% among 2,300;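 active means compounds inhibiting the enzyme by at least 50% at 15 µM in any one of the replicates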;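 further: 0% = enzyme with DMSO only and 100% = wells lacking enzyme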
Numbers without * were called inactive.

O=C(NNc1nc(-c2ccccc2)c2cc(Br)ccc2n1)c1ccc(S(=O)(=O)N2CCCCC2)cc1 was read as GC-A act -5.2, GC-B act -3.2, A3A deaminase 4.0, APOBEC3G inh -2.7, FAS-TE inh 73.8* and FAS-TE inh conf 21.5.
CCN(CC)Cc1cc(C(=O)O)c(C)o1 was read as GC-A act 2.0, GC-B act -1.6, A3A deaminase -2.2, APOBEC3G inh -8.6 and FAS-TE inh -4.9.
CCCC(=O)OCCNc1cc(SCc2ccco2)c2nonc2c1[N+](=O)[O-] was read as GC-A act 4.6, GC-B act -1.7, A3A deaminase 50.6, APOBEC3G inh 33.9 and FAS-TE inh 25.4.
`CC1CCN(CCCNS(=O)(=O)c2cc3c(cc2Br)CCN3C(=O)C2CC2)CC1` gave GC-A act 2.3 and GC-B act -0.2.
`O=[N+]([O-])c1c(Nc2cccc(O)c2)cc(Cl)c2nonc12` gave GC-A act 14.0, GC-B act 37.0*, A3A deaminase -2.3, APOBEC3G inh -8.0, FAS-TE inh 78.0* and FAS-TE inh conf 49.8*.
CCOC1=C2[C@H](c3ccccc3)N(S(=O)(=O)c3ccc(C)cc3)[C@H](C(C)C)[C@H]2n2c(=O)n(-c3ccccc3)c(=O)n2C1 was read as GC-A act 1.3, GC-B act -2.7, FAS-TE inh 60.5* and FAS-TE inh conf 18.4.
CCOC(=O)c1c(-c2ccccc2)csc1NC(=S)NC was read as GC-A act -1.3, GC-B act -4.4, A3A deaminase -3.3, APOBEC3G inh -1.9 and FAS-TE inh 2.2.
`Cc1ccc(NC(=O)CN2C(=O)S/C(=C/c3ccc(-c4cccc(C(=O)O)c4)o3)C2=O)cc1` gave GC-A act -16.9, GC-B act -4.0 and FAS-TE inh 1.7.
COc1ccc([N+](=O)[O-])cc1NC(=O)Cc1ccc(Cl)cc1 was read as GC-A act -2.2, GC-B act -2.9, FAS-TE inh 80.6* and FAS-TE inh conf 38.2.
For C=CCOC(=O)N[C@@H](c1cccc(OC)c1)[C@@H](C)/C=C/CC(=O)O the results were GC-A act 4.5 and GC-B act -2.4.
Screening N#Cc1c(N)[nH]c(C(=O)c2ccccc2)c1-c1ccc(Cl)cc1 returned GC-A act -3.4, GC-B act -6.0, FAS-TE inh 66.7* and FAS-TE inh conf 60.5*.
Screening Cc1ccc(S(=O)(=O)N2CCOCC2)cc1C(=O)NCCN1C(=O)S/C(=C\c2ccccc2Cl)C1=O returned GC-A act -1.3, GC-B act -0.8, A3A deaminase 2.0, APOBEC3G inh 3.2, FAS-TE inh 55.8* and FAS-TE inh conf 30.7.
For CSc1ccccc1NC(=O)c1noc2c1CCC2 the results were GC-A act -4.4, GC-B act -2.5, A3A deaminase 37.4, APOBEC3G inh 15.6 and FAS-TE inh 0.8.
Cc1nc2ccc(NC(=O)c3cc([N+](=O)[O-])cc([N+](=O)[O-])c3Cl)cc2s1 was read as GC-A act 80.4*, GC-B act 21.2, FAS-TE inh 69.9* and FAS-TE inh conf 88.7*.
O=C(CCn1nnc(-c2cccs2)n1)NCc1ccco1 was read as GC-A act 1.1 and GC-B act 4.0.
Cc1ccc(NC(=S)N/N=C/c2ccc(Cl)c([N+](=O)[O-])c2)cc1 was read as GC-A act 6.2, GC-B act -12.4, A3A deaminase -2.7, APOBEC3G inh -3.2 and FAS-TE inh 14.1.
Screening CCCCn1c(N)c(N(CCC(C)C)C(=O)C2CC(=O)N(c3ccc4c(c3)OCCO4)C2)c(=O)[nH]c1=O (stereo not drawn) returned GC-A act 1.6, GC-B act 2.6, A3A deaminase 12.2, APOBEC3G inh -2.3 and FAS-TE inh 0.6.
`CC(C)c1ccc(NC(=O)c2snc3ccc(Cl)cc23)cc1` gave GC-A act -2.0, GC-B act -10.1, A3A deaminase -1.4, APOBEC3G inh -5.1, FAS-TE inh 58.2* and FAS-TE inh conf 33.8.
Screening COC(=O)[C@@]1(OC(C)=O)CC(OC(C)=O)[C@H](OC(C)=O)[C@H](OC(C)=O)C1Br (stereo partly drawn) returned GC-A act 3.0 and GC-B act -4.3.
O=C(CCN1C(=O)/C(=C/c2ccccc2Cl)SC1=S)Nc1ccccn1 was read as GC-A act -3.9, GC-B act -1.2, A3A deaminase -4.0, APOBEC3G inh -6.6, FAS-TE inh 64.7* and FAS-TE inh conf 58.5*.
`COc1cc(-c2cc(C(=O)Nc3c(Cl)cc(Cl)cc3Cl)c3ccccc3n2)cc(OC)c1OC` gave GC-A act 5.9, GC-B act 1.2, A3A deaminase 0.1, APOBEC3G inh -4.6, FAS-TE inh 55.6* and FAS-TE inh conf 19.5.
Screening CC(=O)N1CCc2c1cccc2S(=O)(=O)NC(CC(C)C)C(=O)Nc1ccccc1C (stereo not drawn) returned GC-A act 2.2 and GC-B act -5.1.
O=C(Cn1nc2ccccc2n1)N/N=C/c1cc(Cl)cc([N+](=O)[O-])c1O was read as GC-A act -1.1, GC-B act 3.1, FAS-TE inh 61.2* and FAS-TE inh conf 51.7*.
CCNC(=O)N(C)[C@H]1C[C@H]2c3[nH]c4c(-c5cccc(C)c5)cccc4c3CCN2C[C@H]1[C@H](C)O was read as GC-A act 1.2 and GC-B act 7.7.
`CN(C)S(=O)(=O)c1ccc(N2C(=O)CC2(/C=C/c2ccccc2)C(=O)NC2CCCC2)cc1` (stereo not drawn) gave GC-A act 3.1, GC-B act -5.8, A3A deaminase -3.6, APOBEC3G inh 3.2, FAS-TE inh 59.5* and FAS-TE inh conf 29.2.
For Cc1ccc(/C=N/n2c(C)n[nH]c2=S)o1 the results were GC-A act 2.0, GC-B act -14.1, A3A deaminase 1.3, APOBEC3G inh 19.9 and FAS-TE inh -11.9.
Screening COc1ccccc1NC(=O)CNC(c1ccccc1)c1ccccc1 returned GC-A act -12.2, GC-B act -2.9, A3A deaminase -0.9, APOBEC3G inh -9.4 and FAS-TE inh 19.0.

Assay outcomes as filed in PubChem BioAssay.
